This passage reports growth results from PubChem BioAssay (NCI).

Compounds without any hit were thinned out: in the full panel of roughly 83,000, 20% have a hit.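 In brief: 96-well plates, 48 h treatment, single concentration, percent growth endpoint.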 Unmarked numbers belong to inactive results. Calls of active or inactive are those of the source. Rule for the calls: active = growth percent below 10; inactive = the rest.

The assay has as its system MDA-MB-468 breast. Nature of the assay: NCI-60 one-dose screen, 48 h (100 = growth as untreated, 0 = no growth, -100 = all killed). The conditions noted are these: 10 µM unless noted.
On to `O=C(Nc1ccc(N=Cc2ccccc2O)cc1)NC1C=c2ccccc2=CC1` (stereo not drawn), for which the growth is 87.1%.

Turning to `COc1ccc(OCC(=O)OC(C)C)cc1`, the growth is 84.3%.

`Cc1ccc2oc(=O)cc(C3c4ccc([nH]4)C(c4cc(=O)oc5ccc(C)cc45)c4ccc([nH]4)C(c4cc(=O)oc5ccc(C)cc45)c4ccc([nH]4)C(c4cc(=O)oc5ccc(C)cc45)c4ccc3[nH]4)c2c1` (stereo not drawn): the growth is -28.6% (active).
